Data published in PubChem BioAssay (NCI).
This is part of a sample that, as a whole, favours compounds with a hit. Of some 83,000 tested, about 20% had one in any assay.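 Results are percent growth after 48 hours of single-concentration exposure. 100 means growth as in untreated cells, lower positive values show inhibition; negative values down to -100 show cell death.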 A number with no mark means an inactive call. Active and inactive are the calls of the source. The calls were made as follows: active = growth percent below 10; inactive = the rest.

Key:
Assay in all cases: NCI-60 one-dose screen, 48 h (100 = growth as untreated, 0 = no growth, -100 = all killed)
Settings in all cases: 10 µM unless noted
HCT-15 colon = tested on: HCT-15 colon
HT29 colon = tested on: HT29 colon
SNB-75 CNS = tested on: SNB-75 CNS
SNB-19 CNS = tested on: SNB-19 CNS
U251 CNS = tested on: U251 CNS
PC-3 prostate = tested on: PC-3 prostate
SK-MEL-5 melanoma = tested on: SK-MEL-5 melanoma
UACC-62 melanoma = tested on: UACC-62 melanoma
LOX IMVI melanoma = tested on: LOX IMVI melanoma
SK-MEL-28 melanoma = tested on: SK-MEL-28 melanoma
SK-MEL-2 melanoma = tested on: SK-MEL-2 melanoma
EKVX NSCLC = tested on: EKVX NSCLC
SN12C renal = tested on: SN12C renal
UO-31 renal = tested on: UO-31 renal
TK-10 renal = tested on: TK-10 renal
ACHN renal = tested on: ACHN renal
CAKI-1 renal = tested on: CAKI-1 renal
A498 renal = tested on: A498 renal
CCRF-CEM leukemia = tested on: CCRF-CEM leukemia
MOLT-4 leukemia = tested on: MOLT-4 leukemia

Row | SMILES | growth (HCT-15 colon) | growth (HT29 colon) | growth (SNB-75 CNS) | growth (SNB-19 CNS) | growth (U251 CNS) | growth (PC-3 prostate) | growth (SK-MEL-5 melanoma) | growth (UACC-62 melanoma) | growth (LOX IMVI melanoma) | growth (SK-MEL-28 melanoma) | growth (SK-MEL-2 melanoma) | growth (EKVX NSCLC) | growth (SN12C renal) | growth (UO-31 renal) | growth (TK-10 renal) | growth (ACHN renal) | growth (CAKI-1 renal) | growth (A498 renal) | growth (CCRF-CEM leukemia) | growth (MOLT-4 leukemia)
1 | COc1ccc(C/C(C)=C(/c2ccc(OCCN3CCCCC3)cc2)c2ccc(OC(=O)NCc3ccccc3)cc2)cc1 | -85.4% (active) | -87.8% (active) | -88.9% (active) | -90.6% (active) | -97.5% (active) | -95.9% (active) | -100% (active) | -92.9% (active) | -93% (active) | -85.8% (active) | -86.2% (active) | -78.4% (active) | -88% (active) | -92.2% (active) | -90.7% (active) | -100% (active) | -95% (active) | -97.1% (active) | -44.1% (active) | -53.2% (active)
2 | Cn1ccnc1C(=O)C(=O)Nc1ccc(CC(=O)Nc2ccccc2)cc1 | 96.9% | 107% | 92.2% | 96.5% | 108% | 107% | 101% | 95.5% | 100% | 107% | 123% | 102% | 103% | 85.7% | 116% | 107% | 93.3% | 103% | 105% | 107%
3 | Cc1ccc(Sc2nnc(/N=C3\C(=O)Nc4ccccc43)s2)cc1 | 105% | 111% | 87.5% | 101% | 97.4% | 99.7% | 107% | 103% | 97.8% | 105% | 105% | 102% | 97.5% | 90.5% | 104% | 96.6% | 85.6% | 93.6% | 93.4% | 100%
4 | CC(=O)c1cc(O)c2ccccc2c1O | 98.9% | 111% | 70.7% | 100% | 98.2% | 85.7% | 86.4% | 101% | 78.5% | 137% | 103% | 78.9% | 105% | 67% | 148% | 85.1% | 85.7% | 133% | -10.5% (active) | 107%
5 | N#Cc1cccc(NC(=O)c2oc3ccccc3c2-c2cnn(-c3ccccc3)c2)c1 | 74.1% [50 µM] | 85.5% [50 µM] | 86.3% [50 µM] | 84.2% [50 µM] | 85.3% [50 µM] | -9.05% [50 µM] (active) | 67.7% [50 µM] | 75% [50 µM] | 77.9% [50 µM] | 91.9% [50 µM] | 88.1% [50 µM] | 76.5% [50 µM] | 78.3% [50 µM] | 59% [50 µM] | 88.2% [50 µM] | 80.6% [50 µM] | 63.2% [50 µM] | 89.5% [50 µM] | -21.3% [50 µM] (active) | -5.03% [50 µM] (active)
6 | O=[N+]([O-])C1C(c2ccccc2)C12c1ccccc1-c1ccccc12 (stereo not given) | 17.5% | -13.4% (active) | 29% | 43.3% | -15.2% (active) | 12.2% | -16.5% (active) | 17.8% | -44.4% (active) | 49.2% | -1.42% (active) | 77.9% | 23% | 28.3% | 23.2% | 29.6% | 34.6% | -12.8% (active) | -12.1% (active) | -17.1% (active)
7 | COc1ccc(C(=O)Nc2ncc(Cc3cccc(Cl)c3)s2)cc1OC | 23.4% | 9.89% (active) | 19.8% | 34.2% | 28.4% | 27.4% | -25.9% (active) | 10.6% | 7.25% (active) | 10.9% | 8.92% (active) | 34.1% | 39.9% | 31.2% | 38.5% | 16.8% | 12.8% | 0.53% (active) | 17.3% | 29.2%
8 | O=C(O)c1ccc(-n2cc(/C=N/Nc3ccc(F)cc3)c(-c3cc4ccccc4oc3=O)n2)cc1 | 33.9% | 91% | 85.6% | 89.2% | 104% | 69.8% | 93.6% | 46.1% | 46.6% | 92.3% | 83.3% | 52.9% | 101% | 39.8% | 113% | 41% | 68.6% | 109% | 40.2% | 48.1%
9 | C#Cc1cccc(Nc2ncnc3ccc(-c4cnc(N)nc4)cc23)c1 | 23.1% | 48% | 6.34% (active) | 47.2% | 54.7% | 27.1% | 32.7% | 24.8% | 22.2% | 38.1% | 19.8% | 2.36% (active) | 7.3% (active) | -5.12% (active) | -9.72% (active) | 3.99% (active) | 2.19% (active) | -44.6% (active) | 35.7% | 19.6%
10 | COc1cc2c(c(OC)c1OC)C(=O)CC(c1cccc(NC(=O)c3ccc(Br)cc3)c1)O2 (stereo not given) | 29.8% | 46% | 47.7% | 64.6% | 42.2% | 20.9% | 4.06% (active) | 18.8% | 43.3% | 57% | 8.79% (active) | 74.3% | 61.5% | 34.9% | 61.7% | 52.4% | 46.2% | 36.2% | 2.95% (active) | -11.5% (active)
11 | CCN(c1ccc(Cl)cc1)c1nc(-c2ccc([N+](=O)[O-])cc2)cs1 | 98.1% | 91% | 96.8% | 95.4% | 102% | 92.6% | 99.7% | 79.8% | 93% | 105% | 101% | 79.5% | 98.5% | 71.9% | 115% | 95.9% | 79.6% | 63.8% | 101% | 96.9%
12 | COC(=O)/C=C1/SC(=Nc2ccc(C)cc2)N(CCc2c[nH]c3ccc(O)cc23)C1=O | 14.7% | 90.9% | 52% | 51.8% | 34.7% | 39% | 50.5% | 42.2% | -17.8% (active) | 48.4% | 35.4% | 49.6% | 45.4% | 46.8% | 94.6% | 57.4% | 69.9% | 67.1% | 1.81% (active) | -8.16% (active)
13 | CCCC(O)Cn1ncc(C(=O)OCC)c1NC(=O)NCc1ccccc1F (stereo not given) | 105% | 81.1% | 98.9% | 102% | 93.8% | 93.4% | 93.2% | 86.3% | 93.9% | 110% | 74.3% | 95.7% | 96.8% | 74.2% | 99.1% | 107% | 80.1% | 90.7% | 76.3% | 71%
14 | CN1CCN(Cc2ccc3c(NNC(=O)c4ccccc4)nc4cc(F)ccc4n23)CC1 | 33.8% | 30.7% | 48.8% | 27.4% | 12.2% | 39.9% | -26.8% (active) | 4.48% (active) | 7.25% (active) | 34.9% | 57.7% | 21.5% | 17.2% | 7.31% (active) | 30% | 11.5% | 11.8% | -7.93% (active) | 12.2% | 12%
15 | CCc1ccc(Oc2cn[nH]c2-c2ccc(OCCc3ccc(F)cc3)cc2O)cc1 | 74.3% | 42.4% | 79% | 108% | 53.5% | 72.2% | 97.5% | 88.6% | 86.8% | 87.3% | 90.1% | 87.9% | 95.3% | 81.7% | 66.8% | 94% | 100% | 105% | 95.6% | 84.4%
